An excerpt weighted towards active compounds, which were near 8.7% of everything screened.
HP1b chromo inh = HTS for Inhibitors of HP1-beta Chromodomain Interactions with Methylated Histone Tails; AlphaScreen HP1-beta / biotin-H3K9me3 peptide binding; Potency, µM (titrated, usually from 114 µM), without a hit: top-dose activity change, negative = inhibition, most hits filed as inhibitors; hit rate 0.56% among 390,000; note: nearly all actives have a fitted effect of over 70% in size
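Compound inhibition of the preformed complex between 50 nM HP1-beta and 50 nM biotinylated H3K9me3 peptide was read by AlphaScreen. Buffer was PBS pH 7.4 with 0.01% Tween-20. Incubations ran 30 min at room temperature, with 10 ug/mL donor/acceptor beads.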
G9a block = qHTS Assay for Inhibitors of Histone Lysine Methyltransferase G9a; G9a H3K9 monomethylation, AlphaScreen, 2 h; Histone-lysine N-methyltransferase EHMT2 (Homo sapiens), Q96KQ7; Potency, µM (titrated, usually from 102 µM), without a hit: top-dose activity, negative = inhibition, most hits filed as inhibitors; hit rate 8.8% among 350,000; note: % is set by controls: 0 for no effect and ±100 for the full control effect; nearly all actives have a fitted effect of over 75% in size
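G9a (20 nM) preincubated 15 min RT with compounds, then 500 nM biotinylated H3K9 peptide and 20 uM SAM added; 2 h RT reaction. Monomethyl-H3K9 product detected by AlphaScreen with anti-H3K9me1 antibody, streptavidin donor and anti-rabbit IgG acceptor beads.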
JMJD2A Tudor inh = qHTS Assay for Inhibitors of JMJD2A-Tudor Domain; Lysine-specific demethylase 4A (Homo sapiens), O75164; AlphaScreen JMJD2A-Tudor / H3K4me3 peptide binding; Potency, µM (series often up to 114 µM), for inactives: top-dose activity change, negative = inhibition, actives largely listed as inhibitors; hit rate 4.4% among 390,000; note: % is set by controls: 0 for no effect and ±100 for the full control effect; nearly all actives have a fitted effect of over 50% in size
Target sequence (O75164 whole entry, looked up, the tested form may be a part): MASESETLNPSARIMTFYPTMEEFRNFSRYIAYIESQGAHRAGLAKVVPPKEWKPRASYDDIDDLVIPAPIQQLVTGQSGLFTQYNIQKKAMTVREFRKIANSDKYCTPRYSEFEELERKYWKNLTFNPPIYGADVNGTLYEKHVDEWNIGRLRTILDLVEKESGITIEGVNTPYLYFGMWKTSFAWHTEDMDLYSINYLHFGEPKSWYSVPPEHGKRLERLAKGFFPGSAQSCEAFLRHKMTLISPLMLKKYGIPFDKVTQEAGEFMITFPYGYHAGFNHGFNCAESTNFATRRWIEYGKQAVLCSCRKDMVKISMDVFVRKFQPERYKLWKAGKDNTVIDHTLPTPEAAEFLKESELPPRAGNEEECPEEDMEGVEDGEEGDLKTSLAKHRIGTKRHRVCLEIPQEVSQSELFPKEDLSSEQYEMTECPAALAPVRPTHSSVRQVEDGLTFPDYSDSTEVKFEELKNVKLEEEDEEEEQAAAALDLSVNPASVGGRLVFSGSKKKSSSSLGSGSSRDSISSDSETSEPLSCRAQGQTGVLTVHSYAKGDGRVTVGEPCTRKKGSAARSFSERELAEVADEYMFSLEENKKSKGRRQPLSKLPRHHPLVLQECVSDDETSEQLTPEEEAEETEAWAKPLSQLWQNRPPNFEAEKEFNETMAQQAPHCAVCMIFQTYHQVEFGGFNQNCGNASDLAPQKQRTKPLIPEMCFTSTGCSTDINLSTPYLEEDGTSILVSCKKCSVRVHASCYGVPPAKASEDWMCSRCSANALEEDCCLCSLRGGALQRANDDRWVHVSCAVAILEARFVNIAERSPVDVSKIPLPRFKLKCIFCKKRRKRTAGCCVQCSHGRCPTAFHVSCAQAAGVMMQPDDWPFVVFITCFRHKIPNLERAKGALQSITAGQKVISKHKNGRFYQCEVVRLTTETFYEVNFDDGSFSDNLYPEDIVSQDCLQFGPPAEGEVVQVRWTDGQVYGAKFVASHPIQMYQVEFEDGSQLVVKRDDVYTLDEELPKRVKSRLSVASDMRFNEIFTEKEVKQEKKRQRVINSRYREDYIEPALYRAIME
Sfp inh = qHTS Assay for Inhibitors of Bacillus subtilis Sfp phosphopantetheinyl transferase (PPTase). AID 1490, 2009. Biochemical Sfp PPTase activity, qHTS. Potency, µM, without a hit: largest response in the series, negative = inhibition, most hits filed as inhibitors. hit rate 3.5% among 310,000;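 note: the enzyme is Sfp with the accession as filed and its product quenches rhodamine fluorescence; 0% = enzyme reaction without inhibitor and -100% = no enzyme wells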
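Reaction rates are the 30-min fluorescence difference (ex 525, em 598 nm) in wells containing 15 nM Sfp, 5 uM rhodamine-CoA and 12.5 uM BHQ-2-YbbR at pH 7.6 with 10 mM MgCl2.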
12-LOX inh = Primary qHTS assay for inhibitors of human arachidonate 12S-lipoxygenase (ALOX12): Round 2; Polyunsaturated fatty acid lipoxygenase ALOX12 (Homo sapiens), P18054; purified 12hLO, xylenol orange hydroperoxide absorbance; Potency, µM (doses to about 108 µM), for the others: at the highest dose activity change, negative = inhibition, most hits filed as inhibitors; hit rate 1.1% among 580,000; note: % is set by controls: 0 for no effect and ±100 for the full control effect
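Purified human 12hLO (150 nM final) in 25 mM Hepes, 0.01% Triton X-100, pH 7.0 was preincubated 15 min at room temperature with compound. Then 40 uM arachidonic acid was added, 30 min. Hydroperoxide was read by Fe-XO absorbance ratio 573/405 nm.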
BAZ2B block = qHTS Assay for Inhibitors of BAZ2B. AlphaScreen BAZ2B-H3K14Ac peptide displacement. Bromodomain adjacent to zinc finger domain protein 2B (Homo sapiens), Q9UIF8. hit rate 4.4% among 360,000. Potency, µM (top dose mostly 114 µM), without a hit: top-dose activity change, negative = inhibition, most hits filed as inhibitors; note: % is set by controls: 0 for no effect and ±100 for the full control effect; nearly all actives have a fitted effect of over 60% in size
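Inhibition is scored as reduced AlphaScreen emission. The BAZ2B/b-H3(5-23)K14Ac complex (50 nM each) in PBS pH 7.4, 0.01% Tween-20 meets compound (up to 110 uM) for 30 min at RT before bead addition.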
* marks the source's active call; other numbers are inactive results; ? = inconclusive; / = no result given; ! = not active in a repeat; [ ] = remark or other dose. Calls come from the whole dose curve; as a rule, active = well fitted curve in the direction sought with a large enough effect; inconclusive = small, poorly fitted or top-dose-only effect, or another doubt; inactive = no such curve, though single readings can be large; an effect the other way counts as inactive or inconclusive. Potency is the fitted concentration of half-maximal effect.

SMILES	HP1b chromo inh	G9a block	JMJD2A Tudor inh	Sfp inh	12-LOX inh	BAZ2B block
COc1ccccc1CNS(=O)(=O)c1ccc(N2C(=O)C(C)CS2(=O)=O)cc1 (centres undefined)	/	/	/	/	-4%	/
CC(C)(C)NC(=O)Cc1n[nH]c(=O)c2ccccc12	/	/	/	/	-6%	/
CN1CC[C@H]2CN(C(=O)COCc3nc4ccc(F)cc4[nH]3)C[C@H]21	/	/	/	/	21%	/
Cc1ccn2c(NCc3ccc4c(c3)OCO4)c(-c3ccc(O)cc3)nc2c1	14%	11%[59 µM]	-2%	-9%	7%	3%
CC(C)C(=O)NC(C)c1ccc2c(c1)CCCC2 (centres undefined)	/	/	/	/	39%	/
OCC1OC([S-])[C@H](O)C(O)C1O.[Au+] (some centres undefined)	/	?	/	2.2µM*	/	/
Cc1cc(=O)c(C(=O)Nc2nnc(C(C)C)s2)nn1-c1ccccc1F	/	/	/	/	-25%	/
Brc1ccc(C2=CC(c3cccs3)n3ncnc3N2)cc1 (centres undefined)	24%	11%[0.501 µM]	-22%	79µM*	40µM*	4%
COc1ccc(C(=O)N2C[C@@H](Oc3ccccc3)C[C@@H]2C(=O)N2CCOCC2)cc1	/	/	/	/	6%	/
Cc1cc(N2CCOCC2)nc2ccc(NC(=S)N3CCCCC3C)cc12 (centres undefined)	-2%	45µM*	?	?	-6%	/
Cc1ccc(CN2C(=O)C(=O)c3cc(Br)cc(C)c32)cc1	13µM*	11µM*	25µM*	/	14µM*	13µM*
COc1cc(C=C(c2nc3ccccc3s2)c2nc3ccccc3s2)ccc1O	?	3.5µM*	45µM*	-1%	?	35µM*
CCc1ccc(-c2cc(-c3n[nH]c(=S)n3CC)c3ccccc3n2)cc1	/	?	/	3%	/	?
Cc1cc2c(cc1C)NC(CC(=O)NCc1ccccc1)C(=O)N2 (centres undefined)	20%	3.2µM*	-24%	-13%	-23%	7%
COc1cccc2sc(N(CCN(C)C)C(=O)c3ccc4c(c3)CCCC4)nc12	-19%	?	?	-13%	?	?
CN1/C(=C/c2cccc[n+]2C)Sc2ccccc21	47%	25µM*	?	-16%	0%	?
CCn1cc(S(=O)(=O)N2CCC(c3ncc(C)n3CCOC)C2)cn1 (centres undefined)	/	/	/	/	35%	/
O=[N+]([O-])c1ccccc1N=Nc1ccc(O)cc1O	?	/	56µM*	/	?	/
CC(C)(C)C(=O)OCC1CCC[N+]2(C)CCCCC12 (centres undefined)	/	/	/	/	28µM*	/
Cc1cc(Cl)ccc1NC(=O)N1CCCC(Cn2cnc3cccnc32)C1 (centres undefined)	/	/	/	/	42%	/
Cc1ccc(NC(=O)c2cc(-n3cnnc3)ccc2Cl)cc1	20%	-3%[59 µM]	-16%	2%	-19%	8%
CC(=O)c1ccc(NC(=S)NNC(=O)NC2CCCCC2)cc1	-16%	8.9µM*	-28%	16µM*	-11%	?
Cc1ccccc1OCCNc1cc(N2CCCCC2)ccc1[N+](=O)[O-]	?	9%[0.501 µM]	?	7%	0%	?
CC(CCc1ccco1)NC(=O)Nc1cccc(F)c1 (centres undefined)	2%	50µM*	-34%	11%	-40%	-28%
Cn1ncc([N+](=O)[O-])c1C(=O)Nc1ccc(-c2nc3ccccc3[nH]2)cc1	12%	?	-18%	19%	12%	-7%
SMILES	HP1b chromo inh	G9a block	JMJD2A Tudor inh	Sfp inh	12-LOX inh	BAZ2B block
O=C(NC(=S)Nc1ncc(Br)cc1Br)c1cncc(Br)c1	21%	2%[59 µM]	50µM*	-20%	?	-2%
COc1ccc2oc(C(=O)Nc3ccc(N4CCOCC4)cc3)c(C)c2c1	-15%	50µM*	?	/	?	50µM*
C1=C(c2ccc(-c3ccccc3)cc2)Nc2ncnn2C1c1ccco1 (centres undefined)	24%	32µM*	-27%	?	3%	-12%
COc1cc(Cl)c(C)cc1NC(=O)c1nc2ccccc2nc1N1CCCCC1	/	/	/	/	-1%	/
O=C(NC1=NCCS1)C12CC3CC(C1)CC(C(=O)NC1=NCCS1)(C3)C2	0%	?	56µM*	19%	4%	50µM*
COc1ccc(-c2n[nH]c(=S)n2CC(C)C)cc1	7%	1µM*	4µM*	3%	?	0%
Cc1ccc(NC2c3ncccc3C(=O)N2Cc2ccc(F)cc2)cc1 (centres undefined)	15%	?	-22%	10%	-19%	-36%
Cc1cc2nc3c(=O)[nH]c(=S)[nH]c3nc2cc1NC(=O)C(F)(F)F	11%	28µM*	-10%	79µM*	?	-38%
CC(=O)c1c(C)[nH]c(C(=O)Cn2c(=O)c3c(ncn3CC(C)C)n(Cc3ccccc3)c2=O)c1C	/	/	/	/	-8%	/
NCCN(Cc1ccc(Cl)c(Cl)c1)c1ccc(Br)cn1	23%	/	-22%	/	/	/
Cc1ccc(NC(=O)Cn2nc(Cc3ccncc3)c3ccccc3c2=O)c(Cl)c1	62%	-39%[59 µM]	?	/	-15%	71µM*
O=C(O)c1ccc(NS(=O)(=O)c2cccc(C(=O)Nc3ccc(Br)cc3)c2)cc1	39%	20%[0.501 µM]	-14%	18%	-22%	7%
